Screens as filed in PubChem.
ELG1 repair inh – inhibitors of ELG1-dependent DNA repair in HEK293T cells | HEK293T ELG1-luciferase reporter, luminescence, 16 h; DNA damage induced by 5-fluorouridine | Potency, µM (titrated, usually from 46.1 µM), without a hit: at the top dose activity change, negative = inhibition, actives largely listed as inhibitors | 2.3% of 330,000 active | AID 504467; also: potency is read from the fitted curve at half-maximal effect; nearly all actives have a fitted effect of over 55% in size
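5-Fluorouridine DNA damage + compound/DMSO, 2,000 cells/well, 16 h, 37 °C/5% CO2. ONE-Glo, 30 min RT, luminescence. Readout = decrease in reporter signal.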
FBPA coupling cs – coupling enzyme interference in Giardia aldolase counter-screen | AID 2472 | 0.67% of 290,000 active | activity change, negative = inhibition, % at 58.2 µM, hits read low | coupling enzyme system counterscreen, AmpLite Red fluorescence; in the data active = activity change below about -30%
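Counterscreen of the coupled detection system alone, without aldolase: glyceraldehyde-3-phosphate coupling enzymes plus AmpLite Red readout. Compounds at 57.5 uM final, 10 min RT preincubation, 20 min RT reaction, fluorescence 525/598 nm.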
TSHR antag – blocks TSH signaling through the human TSH receptor; TSHR-expressing cells, TSH-stimulated cAMP HTRF, 2 h; active compounds read low; activity change, negative = inhibition, % at 11.5 µM; 0.2% of 330,000 active; AID 504810;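 active = activity change below a set negative limit, meaning inhibition stronger than a set level, cut at about -70% in these data; inconclusive = activity change between two set negative limits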
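Freshly harvested TSHR cells receive pin-tooled compound, then EC80 TSH at 4nM final. After 2 hours at 37 deg C, antibody in lysis buffer and cAMP-d2 are added; 30 minutes at ambient temperature precede the HTRF read.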
Gal4-VP16 FLuc – Gal4-VP16 reporter inhibition counter-screen. Drosophila S2 Gal4-VP16 UAS-luciferase, luminescence, 20 h. Potency, µM (series often up to 53.6 µM), without a hit: at the top dose activity, negative = inhibition, hits mostly inhibitors. 3.5% of 310,000 active. AID 2546;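 also: Gal4-VP16 expression switched on by copper sulfate through the metallothionein promoter; potency is read from the fitted curve at half-maximal effect; nearly all actives have a fitted effect of over 50% in size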
RORgamma inh – blocks mouse ROR gamma transcriptional activity; P51450; 5.4% of 310,000 active; Potency, µM (highest dose often 53.6 µM), without a hit: at the top dose activity change, negative = inhibition, actives largely listed as inhibitors; Drosophila S2 Gal4-RORgamma UAS-luciferase reporter, 20 h; also: potency is read from the fitted curve at half-maximal effect; nearly all actives have a fitted effect of over 60% in size
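In this cell-based reporter format, copper sulfate (700 uM final) drives Gal4–ROR gamma fusion expression from a metallothionein promoter in Drosophila Schneider cells; compounds preincubated 1 hr, reporter read after 20 hr at ambient temperature.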
Numbers without * were called inactive; ? = inconclusive; · = no result shown; ! = not confirmed by another sample; [ ] = another dose, or the depositor's remark. Sampled rows, rich in hits. Any-hit rate of the full collection: about 8%. Unless noted, calls follow the shape of the dose curve; as a rule, active = well fitted curve in the direction sought with a large enough effect; inconclusive = small, poorly fitted or top-dose-only effect, or another doubt; inactive = no such curve, though single readings can be large; an effect the other way counts as inactive or inconclusive. % is scaled to controls: 0 for no effect and ±100 for the full control effect.

SMILES	ELG1 repair inh	FBPA coupling cs	TSHR antag	Gal4-VP16 FLuc	RORgamma inh
COc1ccccc1CNS(=O)(=O)CCNC(=O)c1ccccc1	0%	·	-9	·	·
CCOP(=O)(OCC)C(NC(=O)Nc1ccccc1)c1ccccc1 (stereo unspecified)	3%	2	3	-6%	11µM*
CCCCOC(=O)c1cc2c(cn1)[nH]c1ccccc12	·	-3	·	32µM*	16µM*
Fc1ccc(-c2cn(-c3ccccc3)c3[n+]2CCS3)cc1	21µM*	-1	-2	-3%	-2%
COc1ccc2c(c1)CC/C2=N\OC(=O)c1ccccc1C	?	-6	-17	?	4µM*
COc1ccc(S(=O)(=O)N2CCOC2CNC(=O)C(=O)NCCc2ccc(OC)c(OC)c2)cc1 (stereo unspecified)	?	0	4	?	?
COc1ccc(Br)c(C(=O)Nc2nc3ccccc3[nH]2)c1	?	3	35	5%	-44%
O=C(O)c1ccccc1/C=N/NC(=S)NCc1ccccc1	-13%	20	5	18%	-15%
COC(=O)c1cc(C)sc1NC(=O)CN1CCN(C(=O)c2ccco2)CC1	21µM*	·	19	1%	4%
CCCCCCCCCC(=O)NNC(=O)c1c(O)c2ccccc2n(CC)c1=O	-10%	4	8	0%	-11%
C=C(C)CNC(=S)NNC(=O)CCn1c2cc(Cl)ccc2c2ccc(Cl)cc21	-5%	1	-3	8.9µM*	5µM*
Cc1cc(C(=O)NNC(=O)c2ccc(F)cc2)c(C)s1	?	·	1	·	·
COC(=O)CCC(=O)NC(=S)Nc1ccccc1F	?	2	0	18%	?
CCOC(=O)NC(=S)Nc1ccc(C(C)(C)C)cc1Br	13%	-1	-11	10µM*	3.5µM*
CCOC(=O)C1=C(N)OC2=C(C(=O)CCC2)C1c1cccs1 (stereo unspecified)	23%	-40*	1	-2%	16%
CC(C)CC1CC(C)(c2csc(NNC(=O)c3ccccc3)n2)OC1=O (stereo unspecified)	?	0	5	-26%	10µM*
C/C(=C\C(=O)c1cccnc1)Nc1ccc(O)cc1	?	-21	-1	?	13µM*
COC(=O)c1sc(NC(=S)NC(=O)c2ccccc2C)nc1C	?	2	-13	16µM*	6.3µM*
COc1ccc(Cl)cc1C(=O)NNC(=S)NC(=O)c1ccc(F)c(F)c1	-5%	2	2	11µM*	7.1µM*
Nc1c(C(=O)OCC2CCCO2)c2nc3ccccc3nc2n1-c1ccc2c(c1)OCCO2 (stereo unspecified)	-1%	-37*	1	-4%	9%
COc1ccc(N2CCN(C(=O)CCC(=O)N3CCOc4ccc(Cl)cc43)CC2)cc1	?	0	-6	3%	?
C=CCOc1cccc(C2C(C(=O)c3cc4ccccc4o3)=C(O)C(=O)N2c2cc(C)on2)c1 (stereo unspecified)	2%	11	-6	-6%	3%
CCOc1ccc(CCNC(=O)c2nn(C)c3c2CS(=O)(=O)c2ccccc2-3)cc1	?	1	2	-15%	1%
COc1ccc([C@]23Cc4cc(OC)c(OC)cc4C(O2)c2c(c4ccccc4oc2=O)O3)cc1	·	0	·	8%[10 µM]	3%[10 µM]
COc1ccc(C2c3cc(OC)c(OC)cc3CCN2C(=O)c2ccccc2)cc1OC (stereo unspecified)	6.5µM*	0	-3	-5%	5%
SMILES	ELG1 repair inh	FBPA coupling cs	TSHR antag	Gal4-VP16 FLuc	RORgamma inh
CCc1nnc(NC(=O)c2cccc(OC)c2)s1	?	-7	2	1%	-38%
Cc1cc(=O)c2c(O)c3c(O)cc(=O)c4c3c3c(cc(O)c1c23)C(C)(C)C=4O	·	6	·	4µM*	7.1µM*!
CCCc1nc(SCC(=O)Nc2nccs2)c2ccccc2n1	-11%	-5	-7	-2%	1%
O=c1c(-c2n[nH]c(=S)n2-c2ccccc2)cccn1Cc1cccc(Cl)c1	4%	6	0	-9%	13µM*
N#Cc1ccccc1NC(=S)Nc1ccc(F)cc1	7%	5	-4	20µM*	18µM*
Cc1cccc(N2CCN(C(=O)c3ccc4nc(N5CCCCC5)sc4c3)CC2)c1C	23µM*	7	6	7%	-27%
C=Cc1cccc(C)c1	·	·	·	-1%	-2%
COc1ccccc1Sc1nc(-c2ccccn2)ncc1OC	23µM*	-7	4	?	7.9µM*
Cc1cc(NC(=O)c2c(F)cccc2F)n(-c2nc3ccccc3[nH]2)n1	?	-1	-5	6.3µM*	3.5µM*
O=C(O)/C=C\c1ccc(O)c(O)c1	·	-2	·	13%[17 µM]	2%[16.9 µM]
COc1ccc(/C=N/NC(=O)c2ccc(CN3c4cccc5cccc(c45)S3(=O)=O)cc2)cc1	?	-6	1	1%	-21%
O=C(/C=C/c1ccc(Cl)cc1)N1CCN(c2ccc([N+](=O)[O-])c(N3CCOCC3)c2)CC1	18µM*	-3	-5	?	?
CN(Cc1cccc(F)c1)C(=O)c1ccc(S(=O)(=O)N2CCCCCC2)cc1	21µM*	·	-5	·	·
O=C(Nc1csnn1)c1csnn1	0%	-1	28	0%	5%
Cc1nc(N2CCN(c3ccccn3)CC2)c2c(C)c(C(=O)Nc3c(C)cc(Br)cc3C)sc2n1	?	2	2	15%	14%
CN(c1nc2ccccc2nc1Cl)S(=O)(=O)c1ccccc1	?	-10	-2	?	25%
OC1CN=C2CCCc3c2n(c2ccc(Cl)cc32)C1 (stereo unspecified)	-7%	1	-1	1%	14%
O=C(Nc1cccc(F)c1)/C(=C\c1ccco1)NC(=O)c1ccco1	10%	·	-7	-3%	-5%
CC1Oc2ccccc2C=C1/C=C1/SC(N2CCOCC2)=NC1=O (stereo unspecified)	?	-44*	12	-21%	?
CN(CCO)c1cc(Sc2nc3ccccc3s2)c2nonc2c1[N+](=O)[O-]	16%	-7	-18	13µM*	11µM*
Cc1cccc(C)c1NC(=S)N(CCN(C)C)Cc1cccs1	12%	0	7	-3%	10µM*
Cc1c(C(=O)NC(=S)NCC(C)C)oc2ccccc12	?	2	-4	?	-30%
CN(C)c1ccc(C=Nc2ccccc2C(N)=O)cc1	?	-1	-3	10µM*	?
CN(C)c1nc(N)nc(CSc2nnnn2C)n1	?	-2	3	9%	28%
